Measured values: PubChem BioAssay (NCI)
Values joined by “and” are separate entries in the source; they are usually repeats but may differ in a detail not shown here. Identical values can stand only once. About 83,000 compounds went through this panel and 20% of them were active in at least one assay; those are over-represented in the sample as a whole.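 Single-concentration screen, 48 h exposure, 96-well plates. Endpoint: percent growth. Below 10 = active.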 Values without a mark were called inactive. Active and inactive are the calls of the source.

Tests used:
Assay in all cases: NCI-60 one-dose screen, 48 h (100 = growth as untreated, 0 = no growth, -100 = all killed)
Details in all cases: 10 µM unless noted
HCT-15 colon = system: HCT-15 colon
HT29 colon = system: HT29 colon
SNB-75 CNS = system: SNB-75 CNS
SNB-19 CNS = system: SNB-19 CNS
U251 CNS = system: U251 CNS
PC-3 prostate = system: PC-3 prostate
SK-MEL-5 melanoma = system: SK-MEL-5 melanoma
UACC-62 melanoma = system: UACC-62 melanoma
LOX IMVI melanoma = system: LOX IMVI melanoma
SK-MEL-28 melanoma = system: SK-MEL-28 melanoma

Row | SMILES | growth (HCT-15 colon) | growth (HT29 colon) | growth (SNB-75 CNS) | growth (SNB-19 CNS) | growth (U251 CNS) | growth (PC-3 prostate) | growth (SK-MEL-5 melanoma) | growth (UACC-62 melanoma) | growth (LOX IMVI melanoma) | growth (SK-MEL-28 melanoma)
1 | CN(C)c1ccc(/C=N/N=C(\C#N)[S][Sn]([Cl])([c]2ccccc2)[c]2ccccc2)cc1 | -30.6% (active) | 19.2% | 8.38% (active) | 89.6% | 57.3% | 68.6% | 37% | 34.7% | -92.8% (active) | -48.7% (active)
2 | CC1OC2CC(=O)OC2C2=C1C(=O)c1c(O)cccc1C2=O (stereo not given) | -76.6% (active) | -51.8% (active) | -100% (active) | 15.9% | -44.8% (active) | -35.3% (active) | -100% (active) | -89.4% (active) | -91.6% (active) | -93.5% (active)
3 | N[C@H](C(=O)O)[C@@H]1CC(Cl)=NO1 | 15.9% [20 µM] | 17.3% [20 µM] | 27.3% [20 µM] | 30.6% [20 µM] | 26.8% [20 µM] | 31% [20 µM] | 11.4% [20 µM] | 22.4% [20 µM] | 13.2% [20 µM] | 34.7% [20 µM]
4 | O=C(/C=C\c1cc(Br)ccc1O)/C=C/c1cc(Br)ccc1O | 0% (active) | -54.2% (active) | -8.46% (active) | -52.7% (active) | -82.6% (active) | -16% (active) | -87.5% (active) | -67.5% (active) | -95.6% (active) | -66.9% (active)
5 | Nc1ncnc2c1ncn2C1OC(CO)C(O)C1O (stereo not given) | 109% and 33.5% and 105% | 109% and 35.6% and 98.4% | 99.1% and 50.2% and 91.3% | 106% and 67.8% and 100% | 107% and 92.7% and 104% | 81.4% and 29.8% and 98.9% | 107% and 103% and 102% | 110% and 82.7% and 101% | 106% and 57.2% and 94.6% | 116% and 124% and 125%
6 | O=C1c2ccccc2C(=O)c2sc(Nc3cccc(Cl)c3)nc21 | -67.3% (active) | 76.1% | -85.2% (active) | 42.8% | -47.3% (active) | 3.03% (active) | -82.6% (active) | -55.6% (active) | -69.1% (active) | -78.1% (active)
7 | O=Nc1ccccc1N=O | 51.4% | 81.6% | 46.6% | 88.6% | 78.3% | 83.9% | 87.2% | 71.2% | 60% | 92.9%
8 | C=CCOc1ccc(N=NC(C#N)C#N)cc1 | 56.9% | 72.7% | 74.3% | 94% | 84.6% | 70.4% | 91.8% | 47.7% | 26% | 65.1%
9 | CNc1ccc(N)cc1 | 109% | 107% | 67.3% | 104% | 117% | 96.4% | 101% | 89.3% | 104% | 140%
10 | Oc1c(Br)c(Br)c(O)c(Br)c1Br | 11% | 129% | 120% | 106% | 114% | 105% | 102% | 93.3% | 90.9% | 92.8%
11 | COc1ccccc1/C=C\C(=O)c1ccccc1 | 70.2% | 41.9% | 77.8% | 79.4% | 45.6% | 61.8% | 72.3% | 77.2% | 28.6% | 94.9%
12 | O=C(/C=C/c1cccc(Cl)c1)c1ccccc1 | 56.7% and 62.8% | 95.2% and 32.4% | 104% and 95.2% | 89.3% and 76.4% | 75.9% and 45% | 96% and 88.8% | 94% and 93.4% | 81.5% | 60.5% and 20.8% | 114% and 109%
